Compound activity deposited in PubChem BioAssay by The Scripps Research Institute Molecular Screening Center.
Compounds with a hit are over-represented: about 0.84% of the library has one in this group of screens.
SRC1 TRFRET art: TR-FRET artefact, counter-screen to PPARgamma/SRC-1 agonist assay | TR-FRET detection artefact counter-screen, emission ratio; hits give high values | TR-FRET ratio at 8 µM | hit rate 0.34% among 99,000; in the data active = TR-FRET ratio above about 2300
SRC3 TRFRET art: counter-screen for PPARgamma SRC-3 recruitment agonists: TR-FRET artefact. PPARgamma/SRC-3 format; hits give high values. TR-FRET ratio at 8 µM. hit rate 0.39% among 99,000
PPARg SRC-1 ag: promotes SRC-1 coactivator recruitment by human PPARgamma | P37231 | PPARgamma-SRC-1 coactivator recruitment biochemical assay | activation, % at 8 µM | hit rate 0.41% among 200,000 | AID 631; in the data active = activation above about 19%;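 note: 0% = DMSO and 100% = reference agonist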
SRC2 TRFRET art: counter-screen for PPARgamma SRC-2 recruitment agonists: TR-FRET artefact | hits give high values | TR-FRET ratio at 8 µM | hit rate 0.4% among 200,000 | AID 1049
PPARg SRC-2 ag: promotes SRC-2 coactivator recruitment by human PPARgamma. P37231. PPARgamma LBD-SRC-2 recruitment, biochemical. activation, % at 8 µM. hit rate 0.34% among 200,000. AID 1032; in the data active = activation above about 22%;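 note: 0% = vehicle and 100% = reference agonist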
PPARg SRC3 recr: PPARgamma-driven SRC-3 recruitment agonism | hit rate 0.26% among 200,000 | AID 731 | biochemical PPARgamma/SRC-3 coactivator recruitment assay | activation, % at 8 µM; in the data active = activation above about 23%;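 note: 0% = DMSO and 100% = reference agonist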
PPARg SRC2 conf: human PPARgamma SRC-2 recruitment agonism, confirmation | AID 1297 | hit rate 52% among 790 | shares compounds with PPARg SRC3 recr | activation, % at 8 µM | biochemical SRC-2 recruitment by PPARgamma; in the data active = activation above about 22%;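 note: 0% = vehicle alone and 100% = reference agonist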
PPARg SRC1 conf: human PPARgamma SRC-1 recruitment agonism, confirmation; shares compounds with PPARg SRC3 recr; PPARgamma–SRC-1 coactivator recruitment biochemical assay; activation, % at 8 µM; hit rate 43% among 790; in the data active = activation above about 20%;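 note: 0% = vehicle wells and 100% = reference agonist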
PPARg SRC3 conf: confirmation of agonists of SRC-3 recruitment by human PPARgamma; shares compounds with PPARg SRC3 recr; biochemical PPARgamma-SRC-3 coactivator recruitment, agonist mode; activation, % at 8 µM; hit rate 29% among 790; in the data active = activation above about 24%;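 note: 0% = vehicle wells and 100% = reference agonist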
Target sequence (P37231 whole entry, looked up): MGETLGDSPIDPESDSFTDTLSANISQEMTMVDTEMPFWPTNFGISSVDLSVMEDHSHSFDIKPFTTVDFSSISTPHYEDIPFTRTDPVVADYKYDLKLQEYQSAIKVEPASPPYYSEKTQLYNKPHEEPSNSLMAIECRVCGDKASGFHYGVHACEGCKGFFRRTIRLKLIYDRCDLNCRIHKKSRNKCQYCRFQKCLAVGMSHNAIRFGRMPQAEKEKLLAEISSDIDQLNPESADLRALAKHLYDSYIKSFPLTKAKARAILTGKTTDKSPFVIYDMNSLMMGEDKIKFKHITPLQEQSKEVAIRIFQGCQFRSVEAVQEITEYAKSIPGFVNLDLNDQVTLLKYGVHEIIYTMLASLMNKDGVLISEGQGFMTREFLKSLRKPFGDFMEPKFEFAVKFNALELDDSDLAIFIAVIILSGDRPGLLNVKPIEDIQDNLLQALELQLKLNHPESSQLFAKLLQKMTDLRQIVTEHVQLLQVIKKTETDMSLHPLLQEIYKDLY
Target sequence (Q9Y6Q9 whole entry, looked up): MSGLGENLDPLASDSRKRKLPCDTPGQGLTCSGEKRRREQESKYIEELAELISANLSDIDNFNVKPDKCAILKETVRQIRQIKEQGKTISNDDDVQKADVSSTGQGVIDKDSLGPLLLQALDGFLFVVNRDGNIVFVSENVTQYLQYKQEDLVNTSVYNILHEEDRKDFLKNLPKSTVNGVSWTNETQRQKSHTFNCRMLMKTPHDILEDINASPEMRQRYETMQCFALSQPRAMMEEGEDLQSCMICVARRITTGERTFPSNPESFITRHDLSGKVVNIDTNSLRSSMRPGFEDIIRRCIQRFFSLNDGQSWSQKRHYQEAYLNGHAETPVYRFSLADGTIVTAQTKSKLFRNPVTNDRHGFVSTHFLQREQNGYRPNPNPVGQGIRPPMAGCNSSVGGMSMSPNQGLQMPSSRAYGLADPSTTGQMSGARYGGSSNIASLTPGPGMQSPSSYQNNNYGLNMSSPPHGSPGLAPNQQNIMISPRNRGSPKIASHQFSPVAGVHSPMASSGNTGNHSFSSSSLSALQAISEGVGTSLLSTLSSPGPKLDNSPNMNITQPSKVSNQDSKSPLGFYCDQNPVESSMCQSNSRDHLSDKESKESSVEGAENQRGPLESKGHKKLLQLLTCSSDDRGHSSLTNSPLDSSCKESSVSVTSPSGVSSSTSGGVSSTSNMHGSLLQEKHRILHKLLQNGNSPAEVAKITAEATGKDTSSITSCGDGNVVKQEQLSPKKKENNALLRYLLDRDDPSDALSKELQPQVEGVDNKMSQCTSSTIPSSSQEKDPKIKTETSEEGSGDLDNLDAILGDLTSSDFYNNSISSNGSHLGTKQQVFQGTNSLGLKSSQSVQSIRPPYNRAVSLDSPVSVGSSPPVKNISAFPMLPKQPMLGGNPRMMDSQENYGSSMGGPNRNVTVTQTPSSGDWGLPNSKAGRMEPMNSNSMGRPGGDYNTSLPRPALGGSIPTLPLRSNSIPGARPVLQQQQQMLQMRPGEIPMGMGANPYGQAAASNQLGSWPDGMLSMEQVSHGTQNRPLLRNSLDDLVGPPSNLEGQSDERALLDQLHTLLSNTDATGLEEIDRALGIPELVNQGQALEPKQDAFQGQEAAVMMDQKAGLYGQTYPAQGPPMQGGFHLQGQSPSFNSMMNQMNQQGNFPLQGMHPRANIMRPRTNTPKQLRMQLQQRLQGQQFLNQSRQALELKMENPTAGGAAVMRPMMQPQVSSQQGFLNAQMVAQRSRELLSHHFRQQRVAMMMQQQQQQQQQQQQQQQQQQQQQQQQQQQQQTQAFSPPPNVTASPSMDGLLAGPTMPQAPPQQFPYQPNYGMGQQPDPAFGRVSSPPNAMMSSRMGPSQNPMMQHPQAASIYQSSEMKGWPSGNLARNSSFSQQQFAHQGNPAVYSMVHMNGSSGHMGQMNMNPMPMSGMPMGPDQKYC
* hit, by the source's call; x = no result given. Cut-off read from the data, not from the text of the source, unless noted: active = TR-FRET ratio above about 2000; inactive = the rest.

SMILES	SRC1 TRFRET art	SRC3 TRFRET art	PPARg SRC-1 ag	SRC2 TRFRET art	PPARg SRC-2 ag	PPARg SRC3 recr	PPARg SRC2 conf	PPARg SRC1 conf	PPARg SRC3 conf
Cc1cc(C)c(C)c(S(=O)(=O)NC2CCN(Cc3ccccc3)CC2)c1C	1954	1441	-7	1669	4	1	x	x	x
COc1ccc(C2=NN(C(=O)CSc3nc4ccccc4s3)C(c3ccc(F)cc3)C2)cc1 (stereo not given)	1833	1435	-8	1326	8	-4	x	x	x
COC(=O)c1cc(Br)c(=O)n(-c2nccs2)c1	x	x	37*	2990*	57*	74*	22*	10	16
N#Cc1ccccc1CSc1nc2ncc(Br)cc2[nH]1	1936	1759	4	1754	16	3	x	x	x
C#CCOCCOCCOCCNc1nc(N2CCN(C(=O)[C@H](CCC(=O)O)n3cc(C(N)CC(C)C)nn3)CC2)nc(N2CCN(C(=O)[C@H](Cc3ccc(O)cc3)n3cc(C(N)[C@H](C)CC)nn3)CC2)n1 (stereo not given in full)	1407	1479	5	1497	0	0	x	x	x
C=CCSC1=Nc2cc(OC)c(OC)cc2C2=NC(=O)CN12	1868	1730	21*	1797	15	10	29*	18	18
COc1cc(/C=C(\C#N)C(=O)Nc2ccccc2C(=O)O)cc(Cl)c1OC	1551	1321	31*	1524	11	49*	33*	51*	46*
COc1ccc(S(=O)(=O)N(C(C)=O)c2ccc(OC(C)=O)c3ccccc23)cc1[N+](=O)[O-]	2104	1728	4	1537	10	9	x	x	x
COCCNC(=O)NC(=O)CN1CCN(C(c2ccccc2)c2ccccc2)CC1	1978	1570	11	1727	5	5	x	x	x
Cc1ccc2nc(N3CCN(S(=O)(=O)c4ccc(C)c(Cl)c4)CC3)c(C#N)cc2c1	x	x	22*	1637	6	29*	9	6	4
Cc1cc(C)nc(SCCn2c(N3CC(C)OC(C)C3)nc3c2c(=O)n(C)c(=O)n3C)n1 (stereo not given)	1951	1878	9	1589	6	5	x	x	x
CCn1c(=O)cc(SCC(=O)NCC2CCCO2)c2ccccc21 (stereo not given)	x	x	31*	2825*	50*	66*	35*	21*	23
C=CCOc1c(Cl)cc(CNc2ccc(N(C)C)cc2)cc1OC	x	x	60*	2956*	103*	120*	9	9	6
N/C(=N\OC(=O)/C=C/c1ccccc1Cl)c1ccncc1	2037	1601	-1	1695	0	2	x	x	x
Cc1ccc2oc(-c3ccc(NC(=O)c4ccncc4)cc3O)nc2c1	1908	1692	14	1588	14	-4	x	x	x
O=C1NC2(CCCC2)N=C1c1ccc(Cl)cc1	x	x	4	1415	-2	-8	x	x	x
O=C(O)CC1=C(Nc2ccccc2)C(=O)N(c2ccccc2)C1c1ccc(Br)cc1 (stereo not given)	1711	1570	6	1718	-3	5	x	x	x
Cc1ccc(-n2ncc(Br)c(Br)c2=O)cc1	2278	1996	16	1799	17	18	x	x	x
Cn1ncc2c(NNC(=O)c3ccc(Cl)cc3Cl)ncnc21	1728	1456	-4	1409	-3	-4	x	x	x
COc1ccccc1C1=NN(C(=S)Nc2ccccc2)C(c2ccco2)C1 (stereo not given)	x	x	19*	1731	19	23	22*	19	13
CCOC(=O)/C=C1\SCC(=O)N1CC(=O)Nc1cccc(F)c1	1577	1434	-9	1569	-6	-3	x	x	x
Brc1cc2c(cc1C1Nc3ccccc3C3C=CCC31)OCO2 (stereo not given)	1682	1653	2	1622	3	-2	x	x	x
CCOC(=O)c1sc(=NC(=O)c2ccc(OC)c(OC)c2)n(C)c1C	x	x	80*	1525	4	1	x	x	x
CC(C)(C)c1ccc(OCC(=O)Nc2ccc3c4c(cccc24)C(=O)NC3=O)cc1	2184	1741	14	1795	14	33*	13	14	10
O=c1c2cn[nH]c2[nH]c(=S)n1-c1cccc2ccccc12	2560*	2082*	17	2219*	24*	17	24*	15	17
SMILES	SRC1 TRFRET art	SRC3 TRFRET art	PPARg SRC-1 ag	SRC2 TRFRET art	PPARg SRC-2 ag	PPARg SRC3 recr	PPARg SRC2 conf	PPARg SRC1 conf	PPARg SRC3 conf
CCCCC(CC)Cn1c(N)c(C#N)c2nc3ccccc3nc21 (stereo not given)	x	x	2	1503	10	7	x	x	x
CC1(C)Nc2ccc(O)cc2-c2c1ssc2=S	x	x	13	1836	25*	28*	6	3	5
S=c1nc(-c2ccccc2Br)[nH][nH]1	x	x	2	1310	4	13	x	x	x
CC(=O)Sc1nc(-c2ccccc2)[nH]c1S(=O)(=O)c1ccc(C)cc1	1927	1554	22*	1637	11	37*	11	21*	18
N=C1C(c2ccccc2)=C(O)CN1c1cccc2ccccc12	2293	1656	-3	1570	3	5	x	x	x
C(=N\Nc1nc2ccccc2[nH]1)/c1ccc2c(c1)OCO2	2193	1932	22*	2021*	5	10	12	17	9
CCOC(=O)/C(C#N)=C\c1ccc(CC)s1	x	x	-4	1512	-4	-9	x	x	x
Cn1c(=S)[nH]c2scc(-c3cccs3)c2c1=O	3197*	2495*	50*	2702*	42*	27*	57*	41*	37*
CC(Sc1cnc2ccccc2n1)C(=O)O (stereo not given)	x	x	12	1899	26*	21	6	-1	6
Cc1cnc(C(=O)Nc2ccccc2-c2ccc(C)o2)cn1	x	x	-6	1345	0	-11	x	x	x
O=C(Cc1cccs1)NC1(C(=O)NC2CCCC2)CCCCC1	1734	1686	2	1539	1	4	x	x	x
COc1ccccc1CNC(=O)CSc1cc(=O)n(C)c2ccccc12	2191	1939	22*	2116*	25*	10	7	9	5
Cc1ccc(C(=O)C2=C(O)C(=O)N(CCCn3ccnc3)C2c2ccc(OC(C)C)cc2)o1 (stereo not given)	x	x	14	2124*	28*	26*	10	6	7
CCCCOC(=O)CNc1n[nH]c(=S)[nH]c1=O	x	x	48*	2722*	66*	95*	80*	61*	55*
O=C(Nc1cc(SCC(O)CO)cc([N+](=O)[O-])c1)c1ccc(-n2cnnn2)cc1 (stereo not given)	1703	1435	62*	1611	59*	28*	10	3	3
CCOc1ccccc1C(=O)NC(C(=O)Nc1cccnc1)C(C)C (stereo not given)	1705	1352	3	1549	-1	5	x	x	x
Oc1ccc(NCc2cccc(OCc3ccccc3)c2)cc1	1900	1844	24*	1789	14	3	-1	-1	2
